# Measurements taken from the supplement of paper PMC8728848.
# The full list was thinned out, with the strongest signals kept by preference.
# B1: Pa IMPa (Pseudomonas aeruginosa), Q9I5W4 (protein)
# chain: MSLSTTAFPSLQGENMSRSPIPRHRALLAGFCLAGALSAQAATQEEILDAALVSGDSSQLTDSHLVALRLQQQVERIRQTRTQLLDGLYQNLSQAYDPGAASMWVLPANPDNTLPFLIGDKGRVLASLSLEAGGRGLAYGTNVLTQLSGTNAAHAPLLKRAVQWLVNGDPGAATAKDFKVSVVGVDKTAALNGLKSAGLQPADAACNALTDASCASTSKLLVLGNGASAASLSATVRARLQAGLPILFVHTNGWNQSSTGQQILAGLGLQEGPYGGNYWDKDRVPSSRTRTRSVELGGAYGQDPALVQQIVDGSWRTDYDWSKCTSYVGRTTCDDVPGLSDFSKRVDVLKGALDAYNQKAQNLFALPGTTSLRLWLLWADAVRQNIRYPMDKAADTARFQETFVADAIVGYVREAGAAQKELGSYAGQRQQSMPVSGSEETLTLTLPSAQGFTAIGRMAAPGKRLSIRIEDAGQASLAVGLNTQRIGSTRLWNTRQYDRPRFLKSPDIKLQANQSVALVSPYGGLLQLVYSGATPGQTVTVKVTGAASQPFLDIQPGEDSSQAIADFIQALDADKADWLEIRSGSVEVHAKVEKVRGSIDKDYGGDVQRFIRELNEVFIDDAYTLAGFAIPNQAKTPAIQQECAARGWDCDSETLHKLPGTQHINVDQYAQCGGGCSGNPYDQTWGLNPRGWGESHELGHNLQVNRLKVYGGRSGEISNQIFPLHKDWRVLREFGQNLDDTRVNYRNAYNLIVAGRAEADPLAGVYKRLWEDPGTYALNGERMAFYTQWVHYWADLKNDPLQGWDIWTLLYLHQRQVDKSDWDANKAALGYGTYAQRPGNSGDASSTDGNDNLLLGLSWLTQRDQRPTFALWGIRTSAAAQAQVAAYGFAEQPAFFYANNRTNEYSTVKLLDMSQGSPAWPFP
# What was measured:
# Assay in all cases: glycan array binding signal (z-score within array); higher = stronger binding
# Conditions in all cases: glycan notation: IUPAC condensed, linker removed
# [1] = biological target: Fuc(a1-2)Gal(b1-3)GlcNAc
# Summary of the method: (§1)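 Glycan array binding is given as a within-array Z-score, which can be read as non-binding when negative. The arrays, 3228 of them, came from the Consortium for Functional Glycomics database and were retained only where the protein sequence was available. Z-scores were averaged across arrays of the same protein sequence at different concentrations or buffers and across linkers.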
# [2] = biological target: Fuc(a1-2)Gal(b1-3)GlcNAc6S
# Summary of the method: as §1
# [3] = biological target: Fuc(a1-2)Gal(b1-3)[Fuc(a1-4)]GlcNAc
# Summary of the method: as §1
# [4] = biological target: Fuc(a1-2)Gal6S(b1-3)GlcNAc
# Summary of the method: as §1
# [5] = biological target: Fuc(a1-2)Gal6S(b1-3)GlcNAc6S
# Summary of the method: as §1
# [6] = biological target: Fuc(a1-2)[GalNAc(a1-3)]Gal(b1-3)GlcNAc(b1-3)GalNAc
# Summary of the method: as §1
# [7] = biological target: Fuc(a1-3)[Gal(b1-4)]GlcNAc6S
# Summary of the method: as §1
# [8] = biological target: Fuc(a1-3)[Gal3S(b1-4)]Glc
# Summary of the method: as §1
# [9] = biological target: Fuc(a1-3)[Gal3S(b1-4)]GlcNAc
# Summary of the method: as §1
# [10] = biological target: Gal(a1-3)Gal
# Summary of the method: as §1
# [11] = biological target: Gal(a1-3)Gal(b1-3)GlcNAc(b1-2)Man
# Summary of the method: as §1
# [12] = biological target: Gal(b1-2)Gal
# Summary of the method: as §1
# [13] = biological target: Gal(b1-3)GlcNAc(a1-3)Gal(b1-4)GlcNAc
# Summary of the method: as §1
# [14] = biological target: Gal(b1-3)GlcNAc(b1-2)[Gal(b1-3)GlcNAc(b1-6)]Man(a1-6)[Gal(b1-3)GlcNAc(b1-2)Man(a1-3)]Man(b1-4)GlcNAc(b1-4)GlcNAc
# Summary of the method: as §1
# [15] = biological target: Gal(b1-3)GlcNAc(b1-3)Gal(b1-4)Glc
# Summary of the method: as §1
# [16] = biological target: Gal(b1-3)GlcNAc(b1-3)Gal(b1-4)GlcNAc(b1-2)[Gal(b1-3)GlcNAc(b1-3)Gal(b1-4)GlcNAc(b1-6)]Man(a1-6)[Gal(b1-3)GlcNAc(b1-3)Gal(b1-4)GlcNAc(b1-2)Man(a1-3)]Man(b1-4)GlcNAc(b1-4)[Fuc(a1-6)]GlcNAc
# Summary of the method: as §1
# [17] = biological target: Gal(b1-4)GlcNAc(b1-2)Man(a1-3)[Gal(b1-4)GlcNAc(b1-2)Man(a1-6)][GlcNAc(b1-4)]Man(b1-4)GlcNAc(b1-4)[Fuc(a1-6)]GlcNAc
# Summary of the method: as §1
# [18] = biological target: Gal(b1-4)GlcNAc(b1-3)Gal(b1-4)GlcNAc(b1-3)Gal(b1-4)GlcNAc
# Summary of the method: as §1
# [19] = biological target: Gal(b1-4)GlcNAc(b1-3)Gal(b1-4)GlcNAc(b1-3)Gal(b1-4)GlcNAc(b1-3)Gal(b1-4)GlcNAc(b1-3)Gal(b1-4)GlcNAc(b1-2)Man(a1-3)[Gal(b1-4)GlcNAc(b1-3)Gal(b1-4)GlcNAc(b1-3)Gal(b1-4)GlcNAc(b1-3)Gal(b1-4)GlcNAc(b1-3)Gal(b1-4)GlcNAc(b1-2)Man(a1-6)]Man(b1-4)GlcNAc(b1-4)GlcNAc
# Summary of the method: as §1
# [20] = biological target: Gal(b1-4)GlcNAc(b1-6)Gal(b1-4)GlcNAc
# Summary of the method: as §1
# [21] = biological target: Gal6S(b1-3)GlcNAc
# Summary of the method: as §1
# [22] = biological target: GalNAc(b1-4)GlcNAc
# Summary of the method: as §1
# [23] = biological target: GalNAc(b1-4)GlcNAc(b1-2)Man
# Summary of the method: as §1
# [24] = biological target: GalNAc(b1-4)GlcNAc(b1-3)GalNAc(b1-4)GlcNAc
# Summary of the method: as §1
# [25] = biological target: GalNAc4S6S(b1-4)GlcNAc
# Summary of the method: as §1
# [26] = biological target: Glc(a1-4)Glc(a1-4)Glc(a1-4)Glc
# Summary of the method: as §1
# [27] = biological target: Glc(a1-6)Glc(a1-6)Glc(a1-6)Glc
# Summary of the method: as §1
# [28] = biological target: Glc(b1-6)Glc
# Summary of the method: as §1
# [29] = biological target: GlcNAc(a1-4)Gal(b1-4)GalNAc
# Summary of the method: as §1
# [30] = biological target: GlcNAc(a1-4)Gal(b1-4)GlcNAc
# Summary of the method: as §1
# [31] = biological target: GlcNAc(a1-4)Gal(b1-4)GlcNAc(b1-3)Gal(b1-4)GlcNAc
# Summary of the method: as §1
# [32] = biological target: GlcNAc(b1-2)[GlcNAc(b1-4)]Man(a1-3)[GlcNAc(b1-4)][GlcNAc(b1-2)[GlcNAc(b1-6)]Man(a1-6)]Man(b1-4)GlcNAc(b1-4)[Fuc(a1-6)]GlcNAc
# Summary of the method: as §1
# [33] = biological target: GlcNAc(b1-3)Fuc
# Summary of the method: as §1
# [34] = biological target: GlcNAc(b1-3)Gal(b1-4)Glc
# Summary of the method: as §1
# [35] = biological target: GlcNAc(b1-3)Gal(b1-4)GlcNAc(b1-3)Gal(b1-4)GlcNAc(b1-2)Man(a1-3)[GlcNAc(b1-3)Gal(b1-4)GlcNAc(b1-3)Gal(b1-4)GlcNAc(b1-2)Man(a1-6)]Man(b1-4)GlcNAc(b1-4)GlcNAc
# Summary of the method: as §1
# [36] = biological target: GlcNAc(b1-3)Gal(b1-4)GlcNAc(b1-3)Gal(b1-4)GlcNAc(b1-3)Gal(b1-4)GlcNAc(b1-3)Gal(b1-4)GlcNAc(b1-2)Man(a1-3)[GlcNAc(b1-3)Gal(b1-4)GlcNAc(b1-3)Gal(b1-4)GlcNAc(b1-3)Gal(b1-4)GlcNAc(b1-3)Gal(b1-4)GlcNAc(b1-2)Man(a1-6)]Man(b1-4)GlcNAc(b1-4)[Fuc(a1-6)]GlcNAc
# Summary of the method: as §1
# [37] = biological target: GlcNAc(b1-3)Gal(b1-4)GlcNAc(b1-3)Gal(b1-4)GlcNAc(b1-3)Gal(b1-4)GlcNAc(b1-3)Gal(b1-4)GlcNAc(b1-2)[GlcNAc(b1-3)Gal(b1-4)GlcNAc(b1-3)Gal(b1-4)GlcNAc(b1-3)Gal(b1-4)GlcNAc(b1-3)Gal(b1-4)GlcNAc(b1-6)]Man(a1-6)[GlcNAc(b1-3)Gal(b1-4)GlcNAc(b1-3)Gal(b1-4)GlcNAc(b1-3)Gal(b1-4)GlcNAc(b1-3)Gal(b1-4)GlcNAc(b1-2)Man(a1-3)]Man(b1-4)GlcNAc(b1-4)[Fuc(a1-6)]GlcNAc
# Summary of the method: as §1
# [38] = biological target: GlcNAc(b1-3)Gal(b1-4)GlcNAc(b1-3)[GlcNAc(b1-3)Gal(b1-4)GlcNAc(b1-3)]GalNAc
# Summary of the method: as §1
# [39] = biological target: Kdn(a2-3)Gal(b1-4)GlcNAc
# Summary of the method: as §1
# [40] = biological target: Man(a1-2)Man(a1-2)Man(a1-3)Man
# Summary of the method: as §1
# [41] = biological target: Neu5Ac(a2-3)Gal(b1-3)GlcNAc(b1-3)Gal(b1-4)GlcNAc
# Summary of the method: as §1
# [42] = biological target: Neu5Ac(a2-3)Gal(b1-3)GlcNAc(b1-3)GalNAc
# Summary of the method: as §1
# [43] = biological target: Neu5Ac(a2-6)Gal(b1-4)GlcNAc(b1-2)Man
# Summary of the method: as §1
# [44] = biological target: Neu5Ac(a2-6)Gal(b1-4)GlcNAc(b1-3)Gal(b1-4)GlcNAc
# Summary of the method: as §1
# [45] = biological target: Neu5Ac(a2-8)Neu5Ac(a2-3)[Gal(b1-3)GalNAc(b1-4)]Gal(b1-4)Glc
# Summary of the method: as §1
# [46] = biological target: Neu5Gc(b2-6)Gal(b1-4)GlcNAc
# Summary of the method: as §1
binder,measurement,setting,value
B1,glycan array binding signal (z-score),[1],-0.318
same,glycan array binding signal (z-score),[2],-0.327
same,glycan array binding signal (z-score),[3],-0.558
same,glycan array binding signal (z-score),[4],0.048
same,glycan array binding signal (z-score),[5],2.91
same,glycan array binding signal (z-score),[6],-0.411
same,glycan array binding signal (z-score),[7],-0.132
same,glycan array binding signal (z-score),[8],-0.077
same,glycan array binding signal (z-score),[9],-0.278
same,glycan array binding signal (z-score),[10],0.105
same,glycan array binding signal (z-score),[11],-0.472
same,glycan array binding signal (z-score),[12],0.524
same,glycan array binding signal (z-score),[13],1.27
same,glycan array binding signal (z-score),[14],-0.438
same,glycan array binding signal (z-score),[15],0.215
same,glycan array binding signal (z-score),[16],0.004
same,glycan array binding signal (z-score),[17],-0.448
same,glycan array binding signal (z-score),[18],-0.198
same,glycan array binding signal (z-score),[19],10.7
same,glycan array binding signal (z-score),[20],-0.112
same,glycan array binding signal (z-score),[21],1.34
same,glycan array binding signal (z-score),[22],-0.367
same,glycan array binding signal (z-score),[23],0.357
same,glycan array binding signal (z-score),[24],-0.197
same,glycan array binding signal (z-score),[25],1.48
same,glycan array binding signal (z-score),[26],0.634
same,glycan array binding signal (z-score),[27],0.853
same,glycan array binding signal (z-score),[28],-0.442
same,glycan array binding signal (z-score),[29],0.088
same,glycan array binding signal (z-score),[30],3.49
same,glycan array binding signal (z-score),[31],-0.321
same,glycan array binding signal (z-score),[32],1.41
same,glycan array binding signal (z-score),[33],1.37
same,glycan array binding signal (z-score),[34],-0.08
same,glycan array binding signal (z-score),[35],-0.305
same,glycan array binding signal (z-score),[36],7.78
same,glycan array binding signal (z-score),[37],0.125
same,glycan array binding signal (z-score),[38],17.5
same,glycan array binding signal (z-score),[39],-0.467
same,glycan array binding signal (z-score),[40],-0.474
same,glycan array binding signal (z-score),[41],0.474
same,glycan array binding signal (z-score),[42],0.273
same,glycan array binding signal (z-score),[43],-0.409
same,glycan array binding signal (z-score),[44],-0.371
same,glycan array binding signal (z-score),[45],-0.007
same,glycan array binding signal (z-score),[46],-0.305
